Data published in PubChem BioAssay AID1903 (Southern Research Specialized Biocontainment Screening …, 2009).
About 1,200 (0.39%) of roughly 310,000 compounds were called active. The rule behind the calls is not given here. Only a sample is shown. Measured potencies and affinities stand elsewhere.

biological target: Large T antigen (Simian virus 40) (UniProt P03070); experiment: TAg ATPase/helicase activity blockers – biochemical (AID 1903); conditions: SV40 large T antigen ATPase/helicase inhibition assay; at 20 µM; active compounds read high
Sequence (P03070 whole entry, looked up): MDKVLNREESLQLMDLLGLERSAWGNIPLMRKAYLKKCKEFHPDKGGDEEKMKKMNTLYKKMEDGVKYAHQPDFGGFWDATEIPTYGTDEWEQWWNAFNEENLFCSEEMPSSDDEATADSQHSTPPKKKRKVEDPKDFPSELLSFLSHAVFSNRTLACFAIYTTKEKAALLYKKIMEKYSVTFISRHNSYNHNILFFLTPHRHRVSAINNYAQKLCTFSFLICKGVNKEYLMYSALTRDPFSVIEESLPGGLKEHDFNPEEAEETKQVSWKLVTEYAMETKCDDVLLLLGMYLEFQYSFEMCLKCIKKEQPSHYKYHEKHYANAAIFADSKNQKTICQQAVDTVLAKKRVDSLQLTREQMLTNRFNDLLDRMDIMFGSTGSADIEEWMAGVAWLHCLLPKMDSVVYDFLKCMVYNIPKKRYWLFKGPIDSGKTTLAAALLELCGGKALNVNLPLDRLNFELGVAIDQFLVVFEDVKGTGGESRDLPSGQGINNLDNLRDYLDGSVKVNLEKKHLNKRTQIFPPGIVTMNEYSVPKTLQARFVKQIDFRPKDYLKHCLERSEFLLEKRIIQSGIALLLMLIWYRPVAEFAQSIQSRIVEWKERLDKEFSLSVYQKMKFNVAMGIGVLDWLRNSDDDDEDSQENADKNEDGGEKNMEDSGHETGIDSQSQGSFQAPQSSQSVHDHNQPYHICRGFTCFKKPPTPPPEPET

inhibition, inactive:
Nc1nnnn1CC(=O)N/N=C/C=C/c1ccccc1 13.8%
CC(C)N=C(Nc1ccccc1)c1cccnc1 -1.87%
Cc1snc(SCc2ccc(F)cc2)c1C#N 10.8%
COc1ccc(NC(=O)c2ccc(-n3cnnn3)cc2)c([N+](=O)[O-])c1 -1.81%
O=C1CSC(=S)N1c1cccc(Br)c1 9.66%
O=C1c2c([N+](=O)[O-])cc([N+](=O)[O-])cc2S(=O)N1Cc1ccccc1 (centres undefined) 11.3%
O=c1c2c([N+](=O)[O-])cc([N+](=O)[O-])cc2nc2ccccn12 9.53%
CC1CCCC(C)N1C(=O)COC(=O)c1ccc2c(c1)OCO2 (centres undefined) -2.3%
Cc1ccc(S(=O)(=O)N2CCN(C(=O)COC(=O)CCOc3cc(C)ccc3C)CC2)cc1 7.19%
COc1ccccc1OCC(=O)N1CCNC1=O 12%
O=Cc1ccc2c(c1)CCN2Cc1ccccc1 3.42%
O=C1NC(=S)N/C1=C/c1ccc2c(c1)OCO2 11.6%
O=C(O)c1cccc(S(=O)(=O)Nc2ccc3[nH]c(=O)[nH]c3c2)c1 -8.06%
CC(=O)c1c(C)oc2ccc(NS(=O)(=O)c3ccc(O)c(C(=O)O)c3)cc12 20.5%
O=C(O)c1cc(NS(=O)(=O)c2ccc3ccccc3c2)ccc1O 25.9%
O=C(O)c1cccc(S(=O)(=O)Nc2ccc3c(c2)OCO3)c1 15.8%
C=CCN(c1ccccc1)S(=O)(=O)c1cccc(C(=O)NNC(=O)c2ccccc2O)c1 7.21%
CC(C)c1nc(SCC(=O)Nc2ccc3c(c2)OCCO3)c2c(=O)n(C)c(=O)n(C)c2n1 3.08%
Cc1c(NC(=O)/C(C#N)=C/c2ccc(-c3cc(Cl)ccc3Cl)o2)c(=O)n(-c2ccccc2)n1C 0.645%
C/C(=N\Nc1nc(N)cc(Cl)n1)c1ccc(F)cc1 1.42%
CSc1cccc(CNC(=O)C2CCC(=O)N(CCc3ccccn3)C2)c1 (centres undefined) 25.2%
Cc1ccc(-c2ccc(=O)n(CC(=O)NCCN3C(C)CCCC3C)n2)cc1 (centres undefined) 0.56%
COc1ccccc1N(CC(=O)NCc1ccccc1C)S(=O)(=O)c1ccc(C)cc1 2.07%
O=C1Nc2ccccc2Nc2ncccc21 -0.98%
Cc1ccc2c(c1)/C(=C/c1ccco1)C(=O)N2 -3.2%
COc1cc(C(=O)O)c2c(c1C)OC(=O)c1c(C)cc(O)c(C=O)c1O2 5.23%
COc1cc(C)c2c(c1C=O)Oc1c(c(C)c(O)c3c1C(O)OC3=O)OC2=O (centres undefined) 20%
Cc1ccccc1NC(=O)NC1(C(=O)N2CCN(C)CC2)CCCCC1 8.19%
COc1cc(OC)cc(C(=O)N/N=C/c2ccc(OC)c(COc3ccc(F)cc3)c2)c1 -6.49%
Cc1ccc(-c2nnc(Nc3cccc(O)c3)c3ccccc23)cc1S(=O)(=O)NCCO 34.4%
CC(=O)Nc1ccc(Nc2nnc(-c3ccc(C)c(S(=O)(=O)NCCO)c3)c3ccccc23)cc1 10.9%
Cc1cnc(NCCc2ccccc2)s1 7.89%
O=C(CSc1nncc2ccccc12)Nc1cccc(C(=O)O)c1 27.1%
CN(CC(=O)Nc1ccc(F)cc1)C(=O)COc1ccc([N+](=O)[O-])cc1Cl 0.38%
C[C@@H]1O[C@@H](O[C@H]2[C@H](Oc3cc(O)c4c(c3)OC(c3ccc(O)cc3)CC4=O)O[C@H](CO)[C@@H](O)[C@@H]2O)[C@H](O)[C@H](O)[C@H]1O (some centres undefined) 34%
C[C@@H]1O[C@@H](O[C@H]2[C@H](Oc3cc(O)c4c(c3)O[C@H](c3ccc(O)cc3)CC4=O)O[C@H](CO)[C@@H](O)[C@@H]2O)[C@H](O)[C@H](O)[C@H]1O 25.7%
CC(C)Oc1ccc(CN2CCCC(CO)(Cc3ccc(F)cc3)C2)cc1 (centres undefined) 6.25%
Cc1nn(-c2ccccc2)c2sc(C(=O)NCCN3CCOCC3)cc12 16.1%
O=C1NN(c2cccc(Br)c2)C(=O)/C1=C\c1ccccc1 26.7%
O=C1NN(c2cccc(Br)c2)C(=O)/C1=C\c1ccc(N2CCOCC2)cc1 8.36%
O=C(NCc1ccccc1)C1CC(=O)N(c2ccc(OCC(=O)N3CCCC3)cc2)C1 (centres undefined) 5.81%
COc1ccccc1N(CC(=O)NCc1ccco1)S(C)(=O)=O 15.8%
Cc1c(Nc2cc(Cl)c3nonc3c2[N+](=O)[O-])c(=O)n(-c2ccccc2)n1C 26.5%
O=C(O)c1cccc(Nc2ccc3nonc3c2[N+](=O)[O-])c1 10.9%
O=C(O)c1cccc(Nc2cc(Cl)c3nonc3c2[N+](=O)[O-])c1 20.1%
O=[N+]([O-])c1c(Nc2ccccc2O)cc(Cl)c2nonc12 29.4%
O=C(O)c1ccccc1Nc1cc(Cl)c2nonc2c1[N+](=O)[O-] 33.3%
O=[N+]([O-])c1c(Nc2ccccn2)cc(Cl)c2nonc12 27.4%
CN(C)c1cc(Nc2cccc(O)c2)c([N+](=O)[O-])c2nonc12 16.9%
CN(C)c1cc(Nc2ccc(O)cc2)c([N+](=O)[O-])c2nonc12 14.7%
O=C(O)c1cnc(-c2ccccc2)nc1Sc1ccc(Cl)cc1 12.4%
CCOc1ccc(C(c2nnnn2C(C)(C)C)N2CCN(C(=O)c3ccco3)CC2)cc1 (centres undefined) 4.34%
CC(NS(=O)(=O)c1ccc(F)cc1)C(c1cccs1)N1CCOCC1 (centres undefined) -5.54%
COC(=O)c1ccccc1NC(=O)CCCCCn1nnc2ccccc2c1=O 26.9%
COc1cccc(CN(C)CC(=O)NCc2ccc(F)cc2)c1OC -3.04%
CC(=O)Oc1ccc(-c2cccc(C(=O)Oc3ccccc3)c2)cc1 -7.54%
CCN(CC)S(=O)(=O)c1ccc(NC(=O)COC(=O)CCc2cc(OC)c(OC)c(OC)c2)cc1 0.42%
O=[N+]([O-])c1ccccc1NCCOc1ccccc1 5.2%
COC(=O)c1ccccc1NC(=O)C/C(C)=N/NC(=O)CC#N 6.52%
CC(C)C[C@H](NC(=O)Nc1cccc(Cl)c1)C(=O)O 10.3%
O=C(CN1CCOCC1)Nc1ccccc1Cl 8.91%
NC(N)=N/N=C/c1cc([N+](=O)[O-])ccc1O 9.25%
O=C(N/N=C/c1ccc(O)cc1O)C1CC1 33.4%
NC(=O)N/N=C/c1ccc(-c2ccc([N+](=O)[O-])cc2)o1 12.1%
O=C(N/N=C/c1ccc(-c2cccc([N+](=O)[O-])c2)o1)c1ccccc1O 2.92%
CCCCn1c(N)c(N(CC(C)C)C(=O)C2CCN(S(=O)(=O)c3ccc(Cl)cc3)CC2)c(=O)[nH]c1=O 11.5%
O=C(NCC1CCCCC1)c1cccnc1 11.1%
CCCC(=O)Nc1cc2c3c(c1)CC(=O)N3CCC2 8.54%
O=C(NCCO)C(=O)Nc1cc2c3c(c1)CC(=O)N3CCC2 7.7%
Cc1cc(C)cc(Nc2ccc(C(=O)O)cc2N)c1 23.9%
Cc1ccc(Nc2ccc(C(=O)O)cc2N)cc1 -4.88%
Nc1ccc(Nc2ccccc2)c(Cl)c1 19.8%
Cc1ccc(Nc2ccc(N)cc2S(=O)(=O)O)cc1 21.6%
CC(=O)c1c(NCCc2ccccc2)cc(C)oc1=O -0.81%
CCC(OC(=O)c1cccs1)C(=O)NCc1ccco1 (centres undefined) 8.42%
Cc1c(Cl)cccc1NC(=O)NC1CCCCC1 2.26%
CCc1cccc2c(C(=O)CSc3nncn3-c3ccccc3OC)c[nH]c12 2.74%
COc1cccc(-n2cc(C(=O)NCCCOC(C)C)c3ccccc3c2=O)c1 11.2%
O=C(/C=C/c1ccc(O)c(O)c1)OC(Cc1ccc(O)c(O)c1)C(=O)O (centres undefined) 4.28%
O=C(/C=C/c1ccc(O)c(O)c1)OCCc1ccccc1 37.9%
CN(CCCNS(=O)(=O)c1cccc2cccnc12)Cc1ccccc1 -0.29%
O=C(Cn1c(=O)n(Cc2ccco2)c(=O)c2c3c(sc21)CCCCC3)Nc1ccccc1 51.6%
O=C(Cn1c(=O)n(Cc2ccco2)c(=O)c2c3c(sc21)CCCCC3)c1ccccc1 49.4%
CN1C(=O)C(CC(=O)NC2CCCCC2)N(C)C1=O (centres undefined) -7.63%
CCOc1ccc(N=Cc2c(O)cc(C)oc2=O)cc1 18.6%
Cc1cccc(N=Cc2c(O)cc(C)oc2=O)c1 7.74%
NC(=O)CN1CCN(S(=O)(=O)c2ccc(Cl)cc2)CC1 4.21%
COc1ccc(C2CC(=O)C=C(O)C2)cc1 (centres undefined) 6.5%
COc1ccc(C(C2C(=O)CC(C)(C)CC2=O)C2C(=O)CC(C)(C)CC2=O)cc1 25.9%
CC(=O)N(Cc1cccc(Br)c1)c1ccc(N2CCOCC2)c(Cl)c1 9.14%
Cn1c(COc2ccc3ccccc3c2)nnc1SCC(N)=O -1.72%
NC(=O)c1cc2ccc(O)cc2oc1=Nc1ccccc1 36.3%
Cc1cccc(N=c2oc3cc(O)ccc3cc2C(N)=O)c1 22.6%
CN(C)/C=N/c1c(C#N)cnn1-c1ccccc1 9.99%
